Measured values: the supplement of paper PMC6897291
Values joined by “and” are separate entries in the source; they are usually repeats but may differ in a detail not shown here. Equal entries are not always repeated. Structures can show the parent of a compound that is named as a salt.

What was measured:
RIVA [1] = assay: growth inhibition by drug alone (1 - RLU/untreated control) (fraction); higher = stronger inhibition; details: 177Lu-lilotomab satetraxetan 0 ug/ml
Outline: (§1)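 Compound doses on the pre-printed Selleck Cambridge Cancer Compound library plates were 10/100 nM for RIVA cells and 10/1,000 nM for U-2932 cells, seeded at 3,000 cells/well. Before seeding, cells were washed after 18 h with or without a radiolabelled anti-CD37 antibody conjugate (~600 MBq/mg; 0.5 µg/ml RIVA, 1 µg/ml U-2932). Growth inhibition was derived from RealTime-Glo luminescence relative to untreated no-drug control wells. Readings were taken daily starting on day 3, each after 1 h at 37°C, and each well's RLU was divided by the mean of 48 such wells per plate and subtracted from 1.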

U-2932 [2] = assay: growth inhibition by drug plus 177Lu-lilotomab satetraxetan (1 - RLU/untreated control) (fraction); higher = stronger inhibition; details: 177Lu-lilotomab satetraxetan 1 ug/ml
Outline: as §1

RIVA [3] = assay: as above; details: 177Lu-lilotomab satetraxetan 0.5 ug/ml
Outline: as §1

U-2932 [4] = assay: growth inhibition by drug alone (1 - RLU/untreated control) (fraction); higher = stronger inhibition; details: 177Lu-lilotomab satetraxetan 0 ug/ml
Outline: as §1

SMILES	growth inhibition by drug alone (RIVA [1]; 10 nM, time (day): 3)	growth inhibition by drug alone (RIVA [1]; 10 nM, time (day): 4)	growth inhibition by drug alone (RIVA [1]; 10 nM, time (day): 5)	growth inhibition by drug alone (RIVA [1]; 10 nM, time (day): 6)	growth inhibition by drug alone (RIVA [1]; 100 nM, time (day): 3)	growth inhibition by drug alone (RIVA [1]; 100 nM, time (day): 4)	growth inhibition by drug alone (RIVA [1]; 100 nM, time (day): 5)	growth inhibition by drug alone (RIVA [1]; 100 nM, time (day): 6)	growth inhibition by drug plus 177Lu-lilotomab satetraxetan (U-2932 [2]; 10 nM, time (day): 3)	growth inhibition by drug plus 177Lu-lilotomab satetraxetan (U-2932 [2]; 10 nM, time (day): 4)	growth inhibition by drug plus 177Lu-lilotomab satetraxetan (U-2932 [2]; 10 nM, time (day): 5)	growth inhibition by drug plus 177Lu-lilotomab satetraxetan (U-2932 [2]; 10 nM, time (day): 6)	growth inhibition by drug plus 177Lu-lilotomab satetraxetan (U-2932 [2]; 1000 nM, time (day): 3)	growth inhibition by drug plus 177Lu-lilotomab satetraxetan (U-2932 [2]; 1000 nM, time (day): 4)	growth inhibition by drug plus 177Lu-lilotomab satetraxetan (U-2932 [2]; 1000 nM, time (day): 5)	growth inhibition by drug plus 177Lu-lilotomab satetraxetan (U-2932 [2]; 1000 nM, time (day): 6)	growth inhibition by drug plus 177Lu-lilotomab satetraxetan (RIVA [3]; 10 nM, time (day): 3)	growth inhibition by drug plus 177Lu-lilotomab satetraxetan (RIVA [3]; 10 nM, time (day): 4)	growth inhibition by drug plus 177Lu-lilotomab satetraxetan (RIVA [3]; 10 nM, time (day): 5)	growth inhibition by drug plus 177Lu-lilotomab satetraxetan (RIVA [3]; 10 nM, time (day): 6)	growth inhibition by drug plus 177Lu-lilotomab satetraxetan (RIVA [3]; 100 nM, time (day): 3)	growth inhibition by drug plus 177Lu-lilotomab satetraxetan (RIVA [3]; 100 nM, time (day): 4)	growth inhibition by drug plus 177Lu-lilotomab satetraxetan (RIVA [3]; 100 nM, time (day): 5)	growth inhibition by drug plus 177Lu-lilotomab satetraxetan (RIVA [3]; 100 nM, time (day): 6)	growth inhibition by drug alone (U-2932 [4]; 10 nM, time (day): 3)	growth inhibition by drug alone (U-2932 [4]; 10 nM, time (day): 4)	growth inhibition by drug alone (U-2932 [4]; 10 nM, time (day): 5)	growth inhibition by drug alone (U-2932 [4]; 10 nM, time (day): 6)	growth inhibition by drug alone (U-2932 [4]; 1000 nM, time (day): 3)	growth inhibition by drug alone (U-2932 [4]; 1000 nM, time (day): 4)	growth inhibition by drug alone (U-2932 [4]; 1000 nM, time (day): 5)	growth inhibition by drug alone (U-2932 [4]; 1000 nM, time (day): 6)
CC(C)n1nc(-c2ccc3oc(N)nc3c2)c2c(N)ncnc21	0.258	0.176	0.117	-0.0267	0.716	0.708	0.699	0.63	0.352	0.294	0.31	0.355	0.908	0.905	0.918	0.937	0.595	0.576	0.586	0.587	0.816	0.84	0.835	0.833								
C[C@]12CCC(=O)C=C1CC[C@@H]1[C@@H]2[C@@H](O)C[C@@]2(C)[C@H]1CC[C@]2(O)C(=O)CO [Hydrocortisone (Cortisol)]	-0.0911	-0.0297	-0.194	-0.593	-0.515	-0.297	-0.373	-0.697	0.0227	0.0897	0.119	0.139	0.281	0.288	0.293	0.362									0.112	0.0854	0.0156	-0.0358	0.303	0.304	0.221	0.167
CCc1cncnc1N1CCN(Cc2nc3ccc(C(F)(F)F)cc3[nH]2)CC1									0.00491	0.0254	0.0426	0.0627	-0.00879	0.086	0.0686	0.0567																
C=CC(=O)Nc1cccc(Oc2nc(Nc3ccc(N4CCN(C)CC4)cc3OC)ncc2Cl)c1	-0.189	-0.196	-0.216	-0.258	-0.151	-0.238	-0.251	-0.328	-0.102	-0.073	-0.0211	0.138	0.163	0.104	0.0972	0.216	0.397	0.494	0.517	0.516	0.215	0.265	0.299	0.321								
C/C(=C\C(=O)Nc1ccccc1C(=O)O)c1ccc2ccccc2c1			-0.0819 and -0.194	-0.258 and -0.514					-0.0301 and -0.033		0.025 and 0.0323		-0.0817 and -0.0426			0.0333 and 0.0305	0.404 and 0.42	0.545 and 0.538	0.571 and 0.547	0.581 and 0.558	0.399 and 0.427	0.502 and 0.474	0.502 and 0.482	0.484 and 0.467		0.0133 and 0.0332			-0.0224 and -0.014		-0.0613 and -0.0571	-0.273 and -0.127
Nc1nc(Cl)nc2c1ncn2[C@H]1C[C@H](O)[C@@H](CO)O1 [Cladribine]	0.0585	0.0126	0.00678	0.0233	-0.00435	0.239	0.319	0.387	0.0179	0.0736	0.11	0.212	0.942	0.971	0.983	0.989																
C[C@@H]1CCN(C(=O)CC#N)C[C@@H]1N(C)c1ncnc2[nH]ccc12				-0.145 and -0.158				-0.23 and -0.152	-0.0798 and -0.0527				-0.1 and -0.107				0.396 and 0.421	0.461 and 0.516	0.484 and 0.536	0.5 and 0.538	0.367 and 0.379	0.424 and 0.434	0.412 and 0.435	0.396 and 0.419							-0.0604 and -0.0478	
C[C@@H](Oc1cc(-n2cnc3ccc(CN4CCN(C)CC4)cc32)sc1C(N)=O)c1ccccc1C(F)(F)F	0.364	0.265	0.248	0.223	0.944	0.961	0.967	0.969	0.423	0.489	0.536	0.644	0.926	0.959	0.975	0.982									0.444	0.458	0.438	0.516	0.94	0.961	0.973	0.981
CC[C@@H]1C(=O)N(C)c2cnc(Nc3ccc(C(=O)NC4CCN(C)CC4)cc3OC)nc2N1C1CCCC1	0.903	0.895	0.9	0.908	0.937	0.955	0.964	0.968	0.814	0.856	0.903	0.941	0.938	0.957	0.97	0.982																
O=C(Nc1ncc([N+](=O)[O-])s1)c1ccc([N+](=O)[O-])c(Cl)c1	0.137	0.114	0.0837	0.0697	-0.0662	-0.0483	-0.0824	-0.14	0.064	0.0915	0.164	0.259	0.142	0.136	0.179	0.3									0.119	0.0794	0.00802	0.0242	0.153	0.14	0.0538	0.129
CO[C@H]1/C=C\C=C(/C)C(=O)NC2=CC(=O)C(NCCN(C)C)=C(C[C@@H](C)C[C@H](OC)[C@H](O)[C@@H](C)/C=C(\C)[C@@H]1OC(N)=O)C2=O [17-DMAG HCl (Alvespimycin)]	0.132	0.103	0.0633	-0.0974	0.922	0.953	0.961	0.96	0.0703	0.119	0.177	0.21	0.956	0.982	0.988	0.99																
C[C@]12CC[C@H](O)CC1=CC[C@@H]1[C@@H]2CC[C@]2(C)C(c3cccnc3)=CC[C@@H]12 [Abiraterone (CB-7598)]	-0.0346	-0.0301	-0.224	-0.618	-0.373	-0.274	-0.381	-0.72	0.0329	0.0754	0.164	0.196	-0.00601	0.0151	0.0665	0.163	0.487	0.574	0.591	0.595	0.305	0.41	0.407	0.425								
CNC(=O)c1cc(Oc2ccc(NC(=O)Nc3ccc(Cl)c(C(F)(F)F)c3)c(F)c2)ccn1 [Regorafenib (BAY 73-4506)]	0.0302	0.118	0.0999	0.0537	0.189	0.262	0.302	0.293	0.125	0.179	0.283	0.319	0.269	0.291	0.39	0.48	0.632	0.688	0.717	0.733	0.463	0.581	0.629	0.644								
